These results are taken from PubChem BioAssay.

Active and inactive are the calls of the source.

A short description of assay [1]: optical density shifts of acrAB sulA E. coli – strain DRC41, OD650, 48 h, E. coli filamentation inducer project, primary screen (AID 1152).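 Further: E. coli MC1000 strain DRC41 lacking acrAB efflux pump and sulA.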 The conditions noted are these: higher = more signal, called active from +8 up or from −8 down.
Assay [2] is described as follows: probe aLefty1 binding on compound microarray – biochemical, small-molecule microarray, 635/667 nm fluorescence, primary screen (AID 1153).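 Further: score merges spot fluorescence with signal-to-noise ratio from the scanned slide images.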 The following applies: higher = more signal.
Assay [3] in a line: plasmodial surface anion channel blockers, osmotic lysis – cell-based, P. falciparum Indochina, OD700, 1 h, primary screen (AID 1154). The following applies: P. falciparum Indochina infected RBC osmotic lysis, higher = more signal, called active from +8 up or from −8 down.
Assay [4] is described as follows: plasmodial surface anion channel blockers, osmotic lysis – cell-based, P. falciparum Indochina, OD700, 2 h, primary screen (AID 1155).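 Further: lysis reports solute entry through the parasite surface anion channel PSAC.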 The following applies: P. falciparum Indochina infected erythrocytes, higher = more signal, called active from +8 up or from −8 down.
Assay [5] can be described thus: changes in parasitized red cell lysis, either direction – P. falciparum Indochina, OD700, 3 h, PSAC antagonist project, primary screen (AID 1156). The following applies: P. falciparum-infected erythrocytes, osmotic lysis, higher = more signal, called active from +8 up or from −8 down.
Assay [6] can be described thus: plasmodial surface anion channel blockers, osmotic lysis – cell-based, P. falciparum Indochina, OD700, 18 h, primary screen (AID 1157). The conditions noted are these: P. falciparum Indochina infected erythrocytes, osmotic lysis OD700, 18 h; higher = more signal, called active from +8 up or from −8 down.
Assay [7] in a line: S6 kinase pathway phospho-S6 level changes – cell-based, A549, cytoblot, luminescence, serum-stimulated, primary screen (AID 1158).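 Further: serum-stimulated A549 lung adenocarcinoma cells; signal is phosphorylated S6 detected by cytoblot immunostaining with HRP secondary.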 The following applies: 5 h, higher = more signal.
For assay [8], the target named is NADPH oxidase 2 (Homo sapiens) (UniProt P04839). Put plainly: compounds shifting NOX2 Amplex Red fluorescence – cell-based, HEK293-NOX2, PMA-stimulated, NOX inhibitor project, primary screen (AID 1159). Further: test concentration not given here. The following applies: 45 min, higher = more signal, called active from +8 up or from −8 down.
The target of assay [9] is NADPH oxidase 4 (Homo sapiens) (UniProt Q9NPH5). Put plainly: compounds shifting NOX4 Amplex Red fluorescence – cell-based, HEK293-NOX4, tetracycline-induced, NOX inhibitor project, primary screen (AID 1160). The following applies: HEK293-NOX4, Amplex Red H2O2 fluorescence, 45 min; higher = more signal, called active from +8 up or from −8 down.
The target of assay [10] is NADPH oxidase 5 (Homo sapiens) (UniProt Q96PH1). Put plainly: compounds shifting NOX5 Amplex Red fluorescence – cell-based, HEK293-NOX5, NOX inhibitor project, primary screen (AID 1161). The conditions noted are these: HEK293-NOX5, ionomycin, 45 min, higher = more signal.
A short description of assay [11]: compound effects on lung adenocarcinoma cell viability – A549, calcein-AM fluorescence, 48 h, basal, profiling panel (AID 1162). Further: test concentration not given here. The following applies: higher = more signal.
A short description of assay [12]: compound effects on differentiated 3T3-L1 adipocyte viability – cell-based, 3T3-L1 adipocytes, calcein-AM fluorescence, 48 h, basal, profiling panel (AID 1163). Further: test concentration not given here. The conditions noted are these: 3T3-L1 adipocytes viability, higher = more signal.
The nature of assay [13]: compound effects on hepatocellular carcinoma cell viability – HepG2, calcein-AM fluorescence, 48 h, basal, profiling panel (AID 1164). Further: test concentration not given here. The following applies: higher = more signal.
A short description of assay [14]: compound effects on multiple myeloma cell viability – MM1S, calcein-AM fluorescence, 48 h, basal, profiling panel (AID 1165).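 Further: viability of MM1S multiple myeloma cells under basal unstimulated conditions; test concentration not given here.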 The following applies: higher = more signal.
The nature of assay [15]: calcein-AM signal in unstimulated myeloma cells – cell-based, calcein-AM fluorescence, 48 h, PK04 Diversity Set, profiling panel (AID 1166).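 Further: cells grown under basal conditions without added stimulus; test concentration not given here.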 The following applies: RPMI8226 myeloma viability, higher = more signal.
Assay [16] is described as follows: JC-1 mitochondrial signal, unstimulated HepG2 cells – cell-based, JC-1 fluorescence, 24 h, 100 nL compound, profiling panel (AID 1167). Further: test concentration not given here. The conditions noted are these: HepG2 mitochondrial potential, higher = more signal.
Assay [17] in a line: JC-1 mitochondrial signal, unstimulated adipocytes – cell-based, JC-1 fluorescence, 3T3-L1 adipocytes, 24 h, 100 nL compound, profiling panel (AID 1168). Further: test concentration not given here. The following applies: JC-1 mitochondrial fluorescence, higher = more signal, called active from +8 up or from −8 down.
A short description of assay [18]: JC-1 mitochondrial signal, unstimulated myeloma cells – cell-based, JC-1 fluorescence, RPMI8226, 24 h, 100 nL compound, profiling panel (AID 1169). Further: test concentration not given here. The conditions noted are these: JC-1 mitochondrial potential fluorescence, higher = more signal.
The nature of assay [19]: JC-1 mitochondrial signal, unstimulated MM1S myeloma – cell-based, JC-1 fluorescence, 24 h, 100 nL compound, profiling panel (AID 1170). Further: test concentration not given here. The conditions noted are these: MM1S mitochondrial potential, higher = more signal.
Assay [20] in a line: resazurin metabolic signal in A549 cells – cell-based, resazurin fluorescence, 24 h, PK04 Diversity Set, profiling panel (AID 1171). Further: test concentration not given here. The following applies: A549 viability, higher = more signal, called active from +8 up or from −8 down.

Sequence of NADPH oxidase 5 (Homo sapiens) (Q96PH1 whole entry, looked up): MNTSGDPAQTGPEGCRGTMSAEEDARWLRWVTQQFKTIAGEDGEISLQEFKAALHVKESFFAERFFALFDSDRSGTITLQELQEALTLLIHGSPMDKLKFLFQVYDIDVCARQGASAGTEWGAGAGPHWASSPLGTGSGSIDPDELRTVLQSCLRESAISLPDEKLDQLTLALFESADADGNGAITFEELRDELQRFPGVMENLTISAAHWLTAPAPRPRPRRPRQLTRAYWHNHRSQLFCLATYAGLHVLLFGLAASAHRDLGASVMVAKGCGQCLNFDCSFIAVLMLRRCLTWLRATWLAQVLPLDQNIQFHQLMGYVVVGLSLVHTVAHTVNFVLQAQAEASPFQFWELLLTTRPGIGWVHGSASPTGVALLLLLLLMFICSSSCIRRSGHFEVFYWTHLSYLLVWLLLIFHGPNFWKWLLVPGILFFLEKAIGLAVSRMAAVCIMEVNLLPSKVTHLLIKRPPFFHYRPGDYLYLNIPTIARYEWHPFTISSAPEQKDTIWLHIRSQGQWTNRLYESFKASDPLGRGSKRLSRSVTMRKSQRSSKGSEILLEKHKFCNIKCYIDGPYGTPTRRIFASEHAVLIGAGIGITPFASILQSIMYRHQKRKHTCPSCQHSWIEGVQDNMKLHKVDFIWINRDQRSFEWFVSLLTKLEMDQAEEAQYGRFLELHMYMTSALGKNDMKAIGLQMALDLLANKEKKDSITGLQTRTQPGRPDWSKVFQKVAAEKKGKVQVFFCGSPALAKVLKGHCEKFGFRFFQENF
Sequence of NADPH oxidase 4 (Homo sapiens) (Q9NPH5 whole entry, looked up): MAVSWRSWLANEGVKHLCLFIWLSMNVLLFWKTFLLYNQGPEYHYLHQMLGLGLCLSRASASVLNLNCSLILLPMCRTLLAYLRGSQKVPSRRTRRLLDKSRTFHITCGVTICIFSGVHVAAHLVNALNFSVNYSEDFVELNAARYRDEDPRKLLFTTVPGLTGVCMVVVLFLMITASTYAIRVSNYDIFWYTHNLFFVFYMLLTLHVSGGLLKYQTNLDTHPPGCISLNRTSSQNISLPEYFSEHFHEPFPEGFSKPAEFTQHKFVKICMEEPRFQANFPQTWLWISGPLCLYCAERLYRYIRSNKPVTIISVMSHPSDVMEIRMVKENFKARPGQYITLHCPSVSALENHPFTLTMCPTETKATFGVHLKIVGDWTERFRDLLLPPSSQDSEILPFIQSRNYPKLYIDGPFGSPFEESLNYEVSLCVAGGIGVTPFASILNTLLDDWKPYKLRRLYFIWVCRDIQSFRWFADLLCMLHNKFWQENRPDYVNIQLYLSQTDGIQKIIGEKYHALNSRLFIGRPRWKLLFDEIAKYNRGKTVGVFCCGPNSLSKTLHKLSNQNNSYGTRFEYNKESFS
Sequence of NADPH oxidase 2 (Homo sapiens) (P04839 whole entry, looked up): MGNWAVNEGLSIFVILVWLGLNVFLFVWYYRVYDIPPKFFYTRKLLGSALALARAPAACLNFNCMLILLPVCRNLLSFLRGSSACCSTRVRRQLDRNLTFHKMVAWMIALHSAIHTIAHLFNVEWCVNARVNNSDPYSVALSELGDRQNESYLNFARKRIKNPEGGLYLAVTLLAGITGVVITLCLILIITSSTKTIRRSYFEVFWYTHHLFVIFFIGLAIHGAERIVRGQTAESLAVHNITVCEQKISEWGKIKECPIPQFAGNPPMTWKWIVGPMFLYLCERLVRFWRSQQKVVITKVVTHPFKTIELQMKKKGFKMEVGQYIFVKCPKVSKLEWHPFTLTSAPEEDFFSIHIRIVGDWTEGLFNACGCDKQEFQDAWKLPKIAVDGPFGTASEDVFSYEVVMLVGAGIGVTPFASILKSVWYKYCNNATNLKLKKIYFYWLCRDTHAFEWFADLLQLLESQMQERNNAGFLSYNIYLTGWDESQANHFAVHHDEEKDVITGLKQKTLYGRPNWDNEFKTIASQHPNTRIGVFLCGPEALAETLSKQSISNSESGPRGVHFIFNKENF

For the compound `COC(=O)[C@H](Cc1ccc(O)cc1)N[C@@H](/C=C/C1CC1)[C@H](O)Cc1ccccc1`, the z-score in [1] was -0.571 (inactive); in assay [3], 0.963 (inactive); in assay [4], 0.496 (inactive); in [5], 0.098 (inactive); in assay [6] it was -0.0396 (inactive); in assay [7], -0.557. Moreover, the z-score in [8] was 0.0285 (inactive); in assay [9], 0.516 (inactive); in assay [10] it was -0.929; in assay [11], -0.0547; in assay [12] it was -1.21; in assay [13], 0.192. Further, the z-score in [14] is -1.69; in assay [15], -0.192; in assay [16] it was -1.82; in assay [17], -0.177 (inactive); in assay [18] it was -0.512; in assay [19], -1.01. In addition, the z-score in assay [20] is 0.0243 (inactive). This compound also returned a composite z-score in [2] of -0.275.
`O=C(NCc1ccccc1)[C@@H]1c2ccccc2C(=O)N(Cc2ccc(OC(F)(F)F)cc2)[C@H]1c1ccc(CO)cc1`: the z-score is 0.39 (inactive) in assay [1]; 3.9 (inactive) in [3]; 0.566 (inactive) in [4]; 1.56 (inactive) in assay [5]; 0.158 (inactive) in assay [6]; 0.503 in [7]. For the same compound, the z-score in [8] was -3.06 (inactive); in assay [9], 0.263 (inactive); in assay [10], 0.401; in [11], 1.29; in assay [12], 0.711; in assay [13], 0.77. Further, the z-score was -0.279 in assay [14]; 0.473 in [15]; 2.44 in assay [16]; -0.602 (inactive) in assay [17]; -0.728 in assay [18]; 0.809 in assay [19]. In addition, in [20], the z-score was 1.39 (inactive). Moreover, in assay [2], the composite z-score is 0.656.
For the compound `C=C1C(=O)C=C2CN(C(=O)c3ccccc3)[C@@](Cc3ccc(OC)cc3)(C(=O)OC)[C@@H]12`, the z-score in assay [1] is -1.79 (inactive); in assay [3] it was 2.02 (inactive); in assay [4], 0.368 (inactive); in assay [5], 0.218 (inactive); in assay [6], 1.23 (inactive); in assay [7] it was -0.0615. Further, the z-score in [8] was 0.427 (inactive); in assay [9], 1.1 (inactive); in [10], 2.68; in [11], -1.92; in assay [12], -0.033; in assay [13], -1.62. Besides, the z-score was -1.73 in assay [14]; -4.68 in assay [15]; 0.971 in assay [16]; -1.02 (inactive) in assay [17]; -0.908 in [18]; -1.74 in [19]. The z-score in assay [20] is -0.701 (inactive). The same compound registered a composite z-score in assay [2] of 1.46.
In the case of `COc1ccc([Si](C)(C)[C@@H]2[C@@H](CC(=O)N3CCC[C@H]3CO)O[C@]3(C(=O)N(Cc4cccc(N5CCCCC5=O)c4)c4ccccc43)[C@H]2C)cc1`, the z-score in assay [1] was 0.422 (inactive); in [3], 3.85 (inactive); in assay [4], 1.23 (inactive); in assay [5] it was -1.02 (inactive); in [6], 0.278 (inactive); in [7] it was 0.067. Also, the z-score is 2.88 (inactive) in assay [8]; 1.64 (inactive) in assay [9]; 4.73 in [10]; -0.158 in [11]; 0.403 in [12]; -1.35 in [13]. In addition, the z-score in assay [14] was -2.81; in [15], -4.25; in [16] it was -2.13; in [17] it was -0.191 (inactive); in assay [18] it was -1.12; in [19] it was -1.47. Besides, in assay [20], the z-score was -1.6 (inactive). Also, the composite z-score in assay [2] was 0.0046.
Regarding `CCOC(=O)C[C@H]1[C@H](OC(=O)c2cc3ccccc3oc2=O)[C@@H](NC(=O)CC(C)C)c2cc(OCCCO)ccc2N1C(=O)Cc1ccc(OC)cc1`, the z-score is -0.752 (inactive) in assay [1]; 5.95 (inactive) in assay [3]; 0.711 (inactive) in assay [4]; 0.863 (inactive) in [5]; 0.5 (inactive) in assay [6]; -0.0561 in [7]. The z-score was 0.166 (inactive) in assay [8]; 0.381 (inactive) in [9]; 1.38 in assay [10]; 0.746 in assay [11]; 0.967 in assay [12]; 0.535 in assay [13]. The z-score in [14] is 0.12; in [15] it was 0.28; in assay [16] it was 0.433; in assay [17], -0.119 (inactive); in [18] it was 0.421; in assay [19], 0.328. Further, the z-score in assay [20] is -0.546 (inactive). Moreover, the composite z-score in assay [2] is -0.193.
